The panel holds about 83,000 compounds, 20% with a hit somewhere; the sample as a whole holds those more often.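 Values shown are percent growth following 48 h exposure of cells in 96-well plates to a single concentration of compound; below 10 was considered active.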 Active and inactive are the calls of the source.

In the test the test system is CAKI-1 renal. Put plainly: NCI-60 one-dose screen, 48 h (100 = growth as untreated, 0 = no growth, -100 = all killed). The conditions noted are these: 10 µM unless noted. As to the method:
Growth inhibition of the CAKI-1 human tumor cell line is measured as a screen for anti-cancer activity. Cells are grown in 96 well plates and exposed to the test compound for 48 hours. Compounds are tested at a single concentration, which is 10^-5 M for most compounds. The reported endpoint is percent growth (GI% or GIPRCNT), where numbers from 0 - 100% represent growth inhibition, and numbers from -100% - 0 represent cell death. For example, a value of 40 represents 60% growth inhibition. A value of 0 means no net growth occurred over the course of the experiment. A value of -40 indicates 40% of cells at the beginning of the experiment died by the end of the experiment. A value of -100 means all cells are dead at the end of the experiment.
NCI-60 Human Tumor Cell Lines Screen was performed using the standard one-dose NCI protocol, which is described in more detail at https://dtp.cancer.gov/discovery_development/nci-60/default.htm.
Compounds with GIPRCNT values below 10 were considered active. Activity score was based on GIPRCNT using the following formula: […]
Score is 0 for GIPRCNT values of 100 or above, 50 for GIPRCNT values of 0, and 100 for GIPRCNT values of -100.
On to `CCCN1CC(c2ccc(OC)c(OC)c2)=C(c2cn(C(=O)OCC)c3ccccc23)C1=O`, for which the growth is 25.8% (inactive).

Take `CC1(C)CC[C@]2(C(N)=O)CC[C@]3(C)C(=CC[C@@H]4[C@@]5(C)C/C(=C/c6cccnc6)C(=O)C(C)(C)[C@@H]5CC[C@]43C)[C@@H]2C1`: the growth was -30.6% [100 µM] (active).

For the compound `[2H]C1([2H])CCN(C(=O)C2CC2)c2cc(NS(=O)(=O)c3ccc(-c4cccc(C(N)=O)c4)cc3)ccc21`, the growth was 72.3% (inactive).

As for `Ic1ccc2[nH]cc(SSc3c[nH]c4ccc(I)cc34)c2c1`, the growth is -6.92% (active).

As to `CC1=CCc2ccccc21`, the growth was 87.7% (inactive).

As to `C=C(C)[C@@H]1CC[C@]2(C(=O)NCCCCCCN(CCCN)CCCN)CC[C@]3(C)[C@H](CC[C@@H]4[C@@]5(C)CC[C@H](OCCCN)C(C)(C)[C@@H]5CC[C@]43C)[C@@H]12`, the growth was 94.5% [100 µM] (inactive).

In the case of `C[C@H]1[C@H](C)CC[C@]2(C(=O)O)CC[C@]3(C)C(=CC[C@@H]4[C@@]5(C)C/C(=C/c6cccnc6)[C@H](O)C(C)(C)[C@@H]5CC[C@]43C)[C@H]12`, the growth was 7.71% [100 µM] (active).

With `CCOC(=O)C1=C(C(=O)c2ccc(Br)cc2)C(c2ccc(Br)cc2)NC(=S)N1` (stereo not given), the growth is 86% (inactive).

`Nn1c(Nc2ccc(S(=O)(=O)Nc3ncccn3)cc2)nnc(/C=C/c2c(O)ccc3ccccc23)c1=O`: the growth was 98.4% (inactive).

Take `O=C1NC(=O)c2cc([N+](=O)[O-])cc3cccc1c23`: the growth is 84.8% (inactive).

`O=C1/C(=C\c2cn(CC(O)CN3CCCCC3)c3ccccc23)c2ccccc2N1c1c(Cl)cccc1Cl` (stereo not given): the growth is -80.3% (active).

As for `N#C/C(C(=O)c1ccccc1)=C1/C(=O)Nc2ccc(F)cc21`, the growth is 86.3% (inactive).

For the compound `COc1ccc2nc3ccccc3c(NCCNCCO)c2c1`, the growth is 6.25% (active).

Regarding `COc1cc(C)cc2oc3oc(=O)c(-c4nc5ccccc5s4)cc3c(=O)c12`, the growth is 91.8% (inactive).

For `CC(C)CCSC1=CC(=O)c2ccccc2C1=O`, the growth was 21.1% (inactive).

`C=C(C)[C@@H]1CC[C@]2(C(=O)N3CCN(C)CC3)CC[C@]3(C)[C@H](CC[C@@H]4[C@@]5(C)C/C(=C/c6ccncc6)[C@H](O)C(C)(C)[C@@H]5CC[C@]43C)[C@@H]12`: the growth was 12.1% [100 µM] (inactive).

Turning to `CC(C)c1ccc(C(=O)Nc2nc3ccc(O)cc3s2)cc1`, the growth was -5.74% (active).

Take `CCN(CC)c1ccc2cc(C(Nc3ccc(Cl)cc3)c3nnnn3C(C)(C)C)c(=O)oc2c1` (stereo not given): the growth is 73.1% (inactive).

Regarding `Cn1c(=O)c(C#N)c(-c2ccco2)n2c(S(=O)(=O)Cc3ccccc3)nnc12`, the growth was 82.4% (inactive).

On to `COc1ccc(-c2ccc(NNC(=O)c3ccc(F)cc3)nn2)cc1OC`, for which the growth is 17.3% (inactive).

With `COCc1nc2ccccc2[nH]1`, the growth is 93.4% (inactive).

Take `COc1ccc(/C=C(/C2=NCCN2)n2ccc3ccccc32)cc1`: the growth was 69.7% (inactive).

In the case of `COc1cc(NCc2cn(-c3ccc(C(=O)O)cc3)nc2-c2ccc(C(=O)O)cc2)cc(OC)c1OC`, the growth is 87.9% (inactive).

For `O=S(=O)(NCCCNc1nccc(-c2c(-c3cccc(F)c3)nc3occn23)n1)c1cccc2ccccc12`, the growth was 20.5% (inactive).

Turning to `CC(C)C1=NOC(=O)C1=Cc1cn(-c2ccccc2)nc1-c1ccc(Cl)cc1`, the growth was 65.8% (inactive).

Consider `C#C[C@]1(O)CC[C@H]2[C@@H]3CC=C4c5nc(Nc6ccccn6)sc5CC[C@]4(C)[C@H]3CC[C@@]21C`, for which the growth was -37.6% (active).

On to `O=C(Nc1cc(-c2cccnc2)nc(NCCCN2CCOCC2)n1)c1cc(Br)cc(C(F)(F)F)c1`, for which the growth is 61.8% (inactive).

In the case of `O=C1CC(c2ccc3c(c2)OCO3)Nc2ccccc21` (stereo not given), the growth was 33.9% (inactive).

Turning to `C[C@@H]1C[C@H]2C(=O)O[C@@H](C)[C@H](NC(=O)[C@H](Cc3cc(F)cc(F)c3)NC(=O)Nc3ccc(Cl)cc3F)C(=O)N3C[C@H](O)C[C@H]3C(=O)N3CCN(C)C[C@H]3C(=O)N[C@@H](C)C(=O)N2C1`, the growth was 72.7% (inactive).

As for `CSc1nc(=S)c2nc(SC)n(-c3ccccc3)c2[nH]1`, the growth is 90.9% (inactive).

Regarding `N=C(N)c1ccc(-c2ccc(-c3ccc(-c4cccs4)s3)s2)cc1F`, the growth is 93.6% (inactive).

`C#C[C@]1(O)CC[C@H]2[C@@H]3CC=C4c5nc(Nc6ccc(OC)cc6OC)sc5CC[C@]4(C)[C@H]3CC[C@@]21C`: the growth is 26.4% (inactive).

Take `CC(C)C1=NOC(=O)C1=Cc1cn(-c2ccccc2)nc1-c1ccc(Br)cc1`: the growth was 62.9% (inactive).

Take `CCN(CC)CCCOc1ccc2c(c1)O/C(=C\c1cccc(OC)c1)C2=O`: the growth was 87.4% (inactive).

With `CC(C)=CCC[C@](C)(O)[C@H]1CC[C@]2(C)[C@@H]1CC[C@@H]1[C@@]3(C)CC/C(=N/O)C(C)(C)[C@@H]3CC[C@]12C`, the growth is -58.4% [100 µM] (active).

`C=C(CC(=O)OC)C(C)=O`: the growth was 101% (inactive).

Turning to `COc1ccc(C(C(=O)O)c2ccc(OC)cc2)cc1`, the growth is 112% (inactive).

Take `Nc1cc(C(=O)O)[nH]c(=S)n1`: the growth was 94.9% (inactive).

Consider `CC1Cc2c(Cl)ncnc2N(C)c2ccc(Cl)cc21` (stereo not given), for which the growth was 8.59% (active).

With `O=C1/C(=C\c2cccn2Cc2ccccc2)c2ccccc2N1c1c(Cl)cccc1Cl`, the growth was 55.8% (inactive).

These data come from PubChem BioAssay (NCI).
